Gal4-VP16 FLuc – counter-screen for ROR gamma inhibitors: Gal4-VP16 reporter; 3.5% of 310,000 active; Potency, µM (series often up to 53.6 µM), hits mostly inhibitors; Drosophila S2 Gal4-VP16 UAS-luciferase, luminescence, 20 h;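 note: Gal4-VP16 expression switched on by copper sulfate through the metallothionein promoter; nearly all actives have a fitted effect of over 50% in size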
ALDH1A1 inh – ALDH1A1 (human) enzyme inhibition; Purified ALDH1A1, NADH fluorescence, propionaldehyde substrate; Potency, µM (highest dose often 75.3 µM), hits mostly inhibitors; 7.3% of 220,000 active; AID 1030; active = well fitted inhibition curve with a large enough effect, not every such curve was filed as active; inconclusive = small, poorly fitted or top-dose-only effect, or another doubt; inactive = no such curve, though single readings can be large or run the other way
RORg inh – inhibitors of mouse ROR gamma transcriptional activity; Potency, µM (top dose mostly 53.6 µM), hits mostly inhibitors; P51450; Drosophila S2 Gal4-RORgamma UAS-luciferase reporter, 20 h; 5.4% of 310,000 active; AID 2551; note: nearly all actives have a fitted effect of over 60% in size
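A Gal4/UAS one-hybrid system in insect cells: metallothionein-promoter Gal4–ROR gamma fusion plus Photinus luciferase reporter. Copper sulfate 700 uM final, 20 hr ambient incubation, luminescent detection after 10 min with reagent.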
PLK1 PBD inh – PLK1 (human) polo-box domain binding inhibition; P53350; Plk1 PBD binding of FITC phosphopeptide, fluorescence polarization; Potency, µM, actives largely listed as inhibitors; 2.8% of 360,000 active; AID 720504; note: series mostly up to about 57 µM; nearly all actives have a fitted effect of over 65% in size
Target sequence (P53350 whole entry, looked up, the tested form may be a part): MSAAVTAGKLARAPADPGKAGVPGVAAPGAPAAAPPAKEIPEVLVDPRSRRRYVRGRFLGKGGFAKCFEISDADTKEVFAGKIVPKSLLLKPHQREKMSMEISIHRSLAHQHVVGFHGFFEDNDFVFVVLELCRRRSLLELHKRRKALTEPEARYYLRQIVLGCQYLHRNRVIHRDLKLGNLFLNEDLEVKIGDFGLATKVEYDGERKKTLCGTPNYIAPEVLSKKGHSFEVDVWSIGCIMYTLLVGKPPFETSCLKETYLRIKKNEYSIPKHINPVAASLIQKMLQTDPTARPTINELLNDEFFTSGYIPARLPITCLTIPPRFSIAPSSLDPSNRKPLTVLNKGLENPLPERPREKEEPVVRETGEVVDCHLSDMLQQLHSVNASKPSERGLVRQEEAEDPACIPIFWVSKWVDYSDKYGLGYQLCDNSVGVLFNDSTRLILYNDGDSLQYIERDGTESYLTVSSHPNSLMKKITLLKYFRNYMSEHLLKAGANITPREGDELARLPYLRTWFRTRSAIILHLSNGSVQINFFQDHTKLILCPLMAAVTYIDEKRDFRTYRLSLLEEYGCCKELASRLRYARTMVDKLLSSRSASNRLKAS
Sfp inh – inhibitors of Bacillus subtilis Sfp phosphopantetheinyl transferase | Q9F4F7 | Biochemical Sfp PPTase activity, qHTS | Potency, µM, actives largely listed as inhibitors | 3.5% of 310,000 active | AID 1490;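 note: the enzyme is Sfp with the accession as filed and its product quenches rhodamine fluorescence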
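With Hepes-Na pH 7.6 buffer containing 10 mM MgCl2, Sfp (15 nM) modified BHQ-2-YbbR (12.5 uM) using rhodamine-CoA (5 uM). Two reads 30 minutes apart at 525/598 nm yielded each well's rate.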
Numbers stand for hits; i = inactive; ? = inconclusive; nt = not tested or not shown; ! = a repeat was not active; [ ] = dose if it differs, or a comment. Shown are actives, neighbours in structure and some others; about 12% of the full set was active somewhere. Unless noted, calls come from the whole dose curve; as a rule, active = well fitted curve in the direction sought with a large enough effect; inconclusive = small, poorly fitted or top-dose-only effect, or another doubt; inactive = no such curve, though single readings can be large; an effect the other way counts as inactive or inconclusive.

SMILES | Gal4-VP16 FLuc | ALDH1A1 inh | RORg inh | PLK1 PBD inh | Sfp inh
NCc1cccnc1 | i | nt | i | nt | i
CCCCCCCCn1sccc1=O | 0.631µM | ? | 0.447µM | 4.74µM | nt
CCCCNC(=O)Oc1cc(CCl)on1 | i | 12.6µM | i | nt | i
O=Nc1ccc(Nc2ccccc2)cc1 | ? | 0.0631µM | i | nt | nt
Cn1c(=O)oc2cc(S(=O)(=O)NCc3cccnc3)ccc21 | i | nt | i | i | 79.4µM
CC1CCC(NC(=O)c2cc3c(=O)n(C)c4ccccc4c3n2C)CC1 (stereo not drawn) | i | ? | i | i | i
CC(C)(C)c1ccc(O)c(N=Cc2c(O)ccc3ccccc23)c1 | 11.2µM | nt | 12.6µM | i | i
O=C1CC(=O)N(Cc2ccccc2)C(=S)N1 | i | nt | i | i | i
CC12CCC3C4CCC(=O)C(O)=C4CCC3C1CCC2OC(=O)CCC1CCCC1 (stereo not drawn) | i | nt | i | nt | i
COc1ccc(OC)c(-n2c(O)c(/C=C3\C=Nc4ccccc43)c(=O)[nH]c2=O)c1 | i | nt | i | 9.47µM | 50.1µM
COc1cc2c(cc1O)C(CCc1ccc(Cl)cc1)N(C)CC2 (stereo not drawn) | i | i | i | nt | i
CC(C)(C)n1cccc1/C=C1\C(=O)NC(=O)N(c2ccccc2)C1=O | i | 1.41µM | i | 23.8µM | i
CCCCCn1c(=O)c(C(=O)NCc2ccc(Cl)cc2)c(O)c2ccccc21 | 13µM | nt | 10µM | i | i
CC1O[C@@H](O[C@@H]2C(O)C[C@H](O[C@@H]3C(O)C[C@@H](OC4CC[C@@]5(C)C6CC[C@]7(C)C(C8=CC(=O)OC8)CC[C@@]7(O)C6CC[C@@H]5C4)OC3C)OC2C)CC(O)[C@H]1O (stereo partly drawn) | i | i | 3.2µM | nt | i
Cc1ccc(C=C2C(Cl)=C(Cl)C(Cl)=C2Cl)cc1 | i | nt | i | 12µM | ?
Cc1ccc(N2C(=O)NC(=O)/C(=C\c3cc(C)n(-c4ccc(C(=O)O)cc4)c3C)C2=O)cc1 | i | nt | i | ? | i
COc1ccc(-c2oc3cc(OC)ccc3c(=O)c2O)cc1 | 7.94µM | ? | 5.01µM | nt | i
COc1ccc(N2C(=O)CC(=O)NC2=O)cc1 | nt | i | i[0.365 µM] | i | ?
CN(C)C(=O)Oc1ccc(Cl)c2ccccc12 | ? | i | ? | i | i
C=CCc1cc(OC)c2c(c1OC)OCO2 | ? | i | i | nt | i
O=C1NC(=O)N(Cc2ccccc2)C(=O)/C1=C/N1CCCc2ccccc21 | i | 8.9µM | i | 27µM | i
C(CCOCC1CO1)COCC1CO1 (stereo not drawn) | i | i | i | nt | nt
c1ccc2c(c1)c1cccc3ccc4cccc2c4c31 | i | ? | i | i | nt
CN1CSC(=S)N(C)C1 | 11.2µM | i | 10µM | ? | 44.7µM
O=c1c2ccccc2nc(-c2ccccc2)n1-c1ccccc1 | i | nt | i | i | i
SMILES | Gal4-VP16 FLuc | ALDH1A1 inh | RORg inh | PLK1 PBD inh | Sfp inh
CC1(C)C(=O)C=C[C@@]2(C)C1=C(O)C(=O)[C@@]1(C)C2CC[C@@]2(C)C(c3ccoc3)C[C@H]3O[C@@]321 (stereo partly drawn) | 10µM | i | 8.91µM | nt | i
C=C(C)[C@H]1CC[C@]2(C(=O)O)CC[C@]3(C)[C@@H](CC[C@H]4[C@@]5(C)CC[C@@H](O)C(C)(C)[C@@H]5CC[C@@]43C)[C@H]12 | i | i | i | nt | i
CCCCn1c(=O)c(C(=O)NCc2ccncc2)c(O)c2ccccc21 | ? | ? | ? | i | i
Nc1c(C(=O)NCC2CCCO2)c2nc3ccccc3nc2n1Cc1ccco1 (stereo not drawn) | ? | nt | i | i | 3.98µM
Cc1cc(/C=C2\C(=O)NC(=O)N(c3ccc(F)cc3)C2=O)c(C)n1-c1ccc(C(=O)O)cc1 | i | 7.9µM | i | ? | i
CCN1C(=O)/C(=C\c2ccc([N+](=O)[O-])s2)C(=O)NC1=S | i | i | i | nt | 10µM
C[N+]1(C)[C@@H]2CC[C@H]1CC(OC(=O)[C@@H](CO)c1ccccc1)C2 (stereo partly drawn) | i | i | i | i | 39.8µM!
C=C(C)c1ccccc1 | i | i | i | i | nt
Cc1ccc(OCCOc2cccc(C=C3C(=O)NC(=O)NC3=O)c2)c(C)c1 | 3.98µM | nt | 7.94µM | 5.32µM | 50.1µM
CCN(CC)c1nc2c(C)cccn2c(=O)c1C=C1C(=O)NC(=O)NC1=O | i | ? | i | i | i
Cn1c(O)c(C=Nc2ccccc2)c(=O)n(C)c1=O | i | nt | i | i | i
CC[C@]1(O)CC[C@H]2[C@@H]3CCC4=CCCC[C@@H]4[C@H]3CC[C@@]21C | i | nt | i | nt | i
O=C(O)c1ccc(-c2ccc3cc(C45CC6CC(CC(C6)C4)C5)c(O)cc3c2)cc1 | 11.2µM | nt | ? | nt | ?
O=C1NC(=O)C(=Cc2ccc(-c3ccc(F)cc3O)o2)C(=O)N1 | i | nt | ? | 1.2µM | 50µM
CCC(C)(C)O | i | nt | i | nt | i
Cn1c(O)c(/C=N/Nc2ccccc2)c(=O)n(C)c1=O | i | 10µM | i | i | 56µM
COCC(=O)N1CCC2(CCCN(Cc3ccncc3)C2)CC1 | i | ? | i | nt | i
CC1(C)C(=O)C=C[C@@]2(C)C1CC(O)[C@]1(C)C2CC[C@@]2(C)C(c3ccoc3)OC(=O)C3O[C@]312 (stereo partly drawn) | ? | i | ? | nt | i
CCCCCCCCCC(=O)O[C@H]1CC[C@H]2[C@@H]3CCC4=CC(=O)CC[C@@H]4[C@H]3CC[C@]12C | i | i | i | nt | i
O=C(Nc1ccc(Cl)cc1)O/N=C(\c1ccccc1)c1ccccn1 | i | i | ? | ? | 39.8µM
COc1ccc(OC)c(-n2c(O)c(C=Nc3c(C)n(C)n(-c4ccccc4)c3=O)c(=O)[nH]c2=S)c1 | i | ? | i | i | 44.7µM
O=C1NC(=O)N(Cc2ccccc2Cl)C(=O)/C1=C/c1cccs1 | i | ? | i | 1.2µM | 32µM
Cc1ccc(/C=C2\C(=O)NC(=O)N(CCc3ccc(F)cc3)C2=O)s1 | i | 1.6µM | i | 0.27µM | i
CCOP(=O)(OCC)C(NC(=O)c1cccc([N+](=O)[O-])c1)C(Cl)(Cl)Cl (stereo not drawn) | i | nt | i | i | i
COC(=O)COc1cc(Cl)c(Cl)cc1Cl | i | i | i | nt | i
Cc1c(OC(=O)N(C)C)ccc2c1O/C(=C\c1ccco1)C2=O | i | nt | i | i | 79.4µM
Nc1c(C(=O)OCC2CCCO2)c2nc3ccccc3nc2n1Cc1cccs1 (stereo not drawn) | i | ? | ? | i | ?
CCCCCCCCCCCCCC(=O)O[C@@H]1[C@@H](C)[C@@]2(O)[C@H](C=C(CO)C[C@]3(O)C(=O)C(C)=C[C@@H]23)[C@@H]2C(C)(C)C12OC(C)=O (stereo partly drawn) | nt | i | nt | nt | i
CN1CCC(n2nccc2N)CC1 | i | i | i | i | i

High-throughput results deposited in PubChem BioAssay by National Center for Advancing Translational Sciences (NCATS).
